Results: the supplement of paper PMC10849652
About 7,900 targets were measured; listed, in parts, are those with a hit and a random draw of the rest. About 0.6% of all pairs of compound and target were hits. Values without a mark were called inactive.

What was measured:
Assay in all cases: log2 fold change, soluble protein after heating vs DMSO (PISA); higher = thermal stabilisation; K562 cells, 10 uM, 30 min; active = over 0.2 and 3.5 SD of the protein, either way, in both replicates (recomputed)
saracatinib = compound: CN1CCN(CCOc2cc(OC3CCOCC3)c3c(Nc4c(Cl)ccc5c4OCO5)ncnc3c2)CC1 [saracatinib]
How it was run: (§1)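 K562 cells at 2×10^6 cells/mL were treated with 10 μM compound for 30 min. Aliquots were heated for 3 min across 48°C-58°C, pooled, and extracted in PBS with 0.5% NP-40 at 4°C; soluble protein was the supernatant after 21,000xg for 90 min. Soluble protein was quantified by TMTpro 16plex LC-MS/MS with channel sums equalised, and reported as log2 fold change in thermal stability against DMSO controls, with values from duplicates.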

sotrastaurin = compound: CN1CCN(c2nc(C3=C(c4c[nH]c5ccccc45)C(=O)NC3=O)c3ccccc3n2)CC1 [sotrastaurin]
How it was run: as §1

alvocidib = compound: CN1CC[C@H](c2c(O)cc(O)c3c(=O)cc(-c4ccccc4Cl)oc23)[C@H](O)C1 [alvocidib]
How it was run: as §1

Tubastatin A = compound: CN1CCc2c(c3ccccc3n2Cc2ccc(C(=O)NO)cc2)C1 [Tubastatin A]
How it was run: as §1

[1] = compound: CNC(=O)C1=CC=CC=C1NC2=NC(=NC=C2Cl)NC3=C(C=C(C=C3)N4CCOCC4)OC
How it was run: as §1

defactinib = compound: CNC(=O)c1ccc(Nc2ncc(C(F)(F)F)c(NCc3nccnc3N(C)S(C)(=O)=O)n2)cc1 [defactinib]
How it was run: as §1

rucaparib = compound: CNCc1ccc(-c2[nH]c3cc(F)cc4c3c2CCNC4=O)cc1 [rucaparib]
How it was run: as §1

[2] = compound: CNc1nc(-c2ccc3c(N)n[nH]c3c2)cc(N2C[C@@H](C(=O)NC3CCCCC3)CC[C@H]2C)n1
How it was run: as §1

encorafenib = compound: COC(=O)N[C@@H](C)CNc1nccc(-c2cn(C(C)C)nc2-c2cc(Cl)cc(NS(C)(=O)=O)c2F)n1 [encorafenib]
How it was run: as §1

[3] = compound: COC(=O)[C@H](CCSC)NC(=O)C1=C(C=C(C=C1)NC[C@H](CS)N)C2=CC=CC=C2
How it was run: as §1

UniProt Q10589, sequence (Q10589 whole entry, looked up): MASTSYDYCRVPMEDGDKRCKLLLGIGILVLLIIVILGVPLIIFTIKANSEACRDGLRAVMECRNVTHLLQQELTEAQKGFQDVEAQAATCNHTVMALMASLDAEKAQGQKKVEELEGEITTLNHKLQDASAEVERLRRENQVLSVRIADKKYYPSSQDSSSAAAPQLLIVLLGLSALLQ
UniProt Q9H8Y5, sequence (Q9H8Y5 whole entry, looked up): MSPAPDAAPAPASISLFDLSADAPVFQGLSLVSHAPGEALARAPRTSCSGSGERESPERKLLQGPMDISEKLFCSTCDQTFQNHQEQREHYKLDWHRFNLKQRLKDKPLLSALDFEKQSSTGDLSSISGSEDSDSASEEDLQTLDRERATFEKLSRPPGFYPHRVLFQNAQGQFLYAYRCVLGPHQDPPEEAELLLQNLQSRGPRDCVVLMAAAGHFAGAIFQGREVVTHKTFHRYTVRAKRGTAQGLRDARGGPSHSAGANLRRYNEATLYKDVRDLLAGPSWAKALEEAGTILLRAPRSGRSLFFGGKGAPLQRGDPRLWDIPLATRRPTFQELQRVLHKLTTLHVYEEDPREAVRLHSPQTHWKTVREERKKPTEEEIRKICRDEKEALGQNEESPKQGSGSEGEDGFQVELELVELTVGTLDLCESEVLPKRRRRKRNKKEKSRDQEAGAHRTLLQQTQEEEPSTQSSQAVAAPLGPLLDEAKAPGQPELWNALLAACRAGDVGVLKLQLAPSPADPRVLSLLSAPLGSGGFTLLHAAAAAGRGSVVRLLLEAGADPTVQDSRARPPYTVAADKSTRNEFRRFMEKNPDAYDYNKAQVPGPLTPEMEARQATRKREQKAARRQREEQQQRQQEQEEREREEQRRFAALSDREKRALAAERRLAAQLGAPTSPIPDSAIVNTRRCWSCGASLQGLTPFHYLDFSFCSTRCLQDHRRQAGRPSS
UniProt Q9Y487, sequence (Q9Y487 whole entry, looked up): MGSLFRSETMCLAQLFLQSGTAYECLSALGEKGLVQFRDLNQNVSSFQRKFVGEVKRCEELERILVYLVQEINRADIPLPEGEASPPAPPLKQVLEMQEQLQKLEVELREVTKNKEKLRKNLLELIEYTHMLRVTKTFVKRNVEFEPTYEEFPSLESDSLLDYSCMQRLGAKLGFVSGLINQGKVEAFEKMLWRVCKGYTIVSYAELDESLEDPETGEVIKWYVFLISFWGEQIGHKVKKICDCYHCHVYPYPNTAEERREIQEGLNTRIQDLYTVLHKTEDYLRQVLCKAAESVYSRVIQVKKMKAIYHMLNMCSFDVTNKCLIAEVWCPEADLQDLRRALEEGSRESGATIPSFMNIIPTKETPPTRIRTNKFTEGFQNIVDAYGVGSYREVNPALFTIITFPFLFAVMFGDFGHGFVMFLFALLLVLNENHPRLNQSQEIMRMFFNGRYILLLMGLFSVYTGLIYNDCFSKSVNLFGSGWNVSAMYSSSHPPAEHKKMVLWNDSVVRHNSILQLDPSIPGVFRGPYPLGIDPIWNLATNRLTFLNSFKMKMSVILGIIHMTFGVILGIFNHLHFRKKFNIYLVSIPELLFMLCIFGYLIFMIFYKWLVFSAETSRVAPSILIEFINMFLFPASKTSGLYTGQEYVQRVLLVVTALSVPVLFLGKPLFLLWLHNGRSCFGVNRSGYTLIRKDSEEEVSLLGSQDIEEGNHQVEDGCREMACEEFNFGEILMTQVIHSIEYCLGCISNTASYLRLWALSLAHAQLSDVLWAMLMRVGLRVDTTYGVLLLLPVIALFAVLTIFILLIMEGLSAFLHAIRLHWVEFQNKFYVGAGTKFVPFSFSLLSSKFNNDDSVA
UniProt Q9UI12, sequence (Q9UI12 whole entry, looked up): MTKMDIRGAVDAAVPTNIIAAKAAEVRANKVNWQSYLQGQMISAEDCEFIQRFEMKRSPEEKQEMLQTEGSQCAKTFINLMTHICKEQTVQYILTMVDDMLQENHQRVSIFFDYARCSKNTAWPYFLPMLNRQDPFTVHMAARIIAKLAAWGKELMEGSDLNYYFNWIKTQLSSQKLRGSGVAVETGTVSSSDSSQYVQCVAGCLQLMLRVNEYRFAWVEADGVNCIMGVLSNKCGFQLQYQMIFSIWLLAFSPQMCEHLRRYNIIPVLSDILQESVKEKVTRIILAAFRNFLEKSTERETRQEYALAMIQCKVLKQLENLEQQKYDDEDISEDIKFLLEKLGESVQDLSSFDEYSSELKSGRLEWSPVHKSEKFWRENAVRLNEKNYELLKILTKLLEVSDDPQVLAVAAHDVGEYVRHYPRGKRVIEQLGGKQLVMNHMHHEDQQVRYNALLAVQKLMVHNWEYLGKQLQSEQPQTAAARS
UniProt Q8N2F6, sequence (Q8N2F6 whole entry, looked up): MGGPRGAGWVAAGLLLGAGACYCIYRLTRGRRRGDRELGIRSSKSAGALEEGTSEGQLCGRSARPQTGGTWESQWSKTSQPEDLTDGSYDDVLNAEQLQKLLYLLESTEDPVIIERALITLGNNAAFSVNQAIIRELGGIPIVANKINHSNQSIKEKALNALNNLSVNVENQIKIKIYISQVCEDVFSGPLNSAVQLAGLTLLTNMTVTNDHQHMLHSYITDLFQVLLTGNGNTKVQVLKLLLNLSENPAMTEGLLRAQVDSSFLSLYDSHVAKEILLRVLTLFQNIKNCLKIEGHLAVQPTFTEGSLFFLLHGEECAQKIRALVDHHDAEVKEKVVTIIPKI
UniProt Q9NXW9, sequence (Q9NXW9 whole entry, looked up): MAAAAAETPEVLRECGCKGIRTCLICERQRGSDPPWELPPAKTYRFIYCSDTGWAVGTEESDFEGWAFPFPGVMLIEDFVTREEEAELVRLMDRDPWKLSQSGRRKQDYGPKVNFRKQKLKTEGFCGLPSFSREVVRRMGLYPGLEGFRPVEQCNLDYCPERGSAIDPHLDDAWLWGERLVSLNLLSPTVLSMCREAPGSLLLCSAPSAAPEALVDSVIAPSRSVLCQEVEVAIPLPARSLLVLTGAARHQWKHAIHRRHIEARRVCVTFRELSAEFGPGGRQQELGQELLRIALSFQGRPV
UniProt Q86WA6, sequence (Q86WA6 whole entry, looked up): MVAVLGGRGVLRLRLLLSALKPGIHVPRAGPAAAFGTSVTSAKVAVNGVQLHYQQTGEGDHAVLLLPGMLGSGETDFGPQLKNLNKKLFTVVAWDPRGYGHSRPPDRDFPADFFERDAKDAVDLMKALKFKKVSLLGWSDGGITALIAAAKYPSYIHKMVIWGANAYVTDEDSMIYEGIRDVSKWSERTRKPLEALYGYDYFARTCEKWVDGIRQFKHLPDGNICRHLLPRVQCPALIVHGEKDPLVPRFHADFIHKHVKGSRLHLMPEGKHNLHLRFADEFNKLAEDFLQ
UniProt Q9P287, sequence (Q9P287 whole entry, looked up): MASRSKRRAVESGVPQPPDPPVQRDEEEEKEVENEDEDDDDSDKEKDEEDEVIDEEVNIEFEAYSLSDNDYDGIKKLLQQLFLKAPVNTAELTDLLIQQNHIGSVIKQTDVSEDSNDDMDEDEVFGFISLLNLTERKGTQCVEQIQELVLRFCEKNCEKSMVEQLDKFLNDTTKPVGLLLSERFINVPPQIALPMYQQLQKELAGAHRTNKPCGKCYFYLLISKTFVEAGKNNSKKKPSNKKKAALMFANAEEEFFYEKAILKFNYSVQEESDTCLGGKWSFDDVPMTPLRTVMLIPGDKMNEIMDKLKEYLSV
UniProt Q92560, sequence (Q92560 whole entry, looked up): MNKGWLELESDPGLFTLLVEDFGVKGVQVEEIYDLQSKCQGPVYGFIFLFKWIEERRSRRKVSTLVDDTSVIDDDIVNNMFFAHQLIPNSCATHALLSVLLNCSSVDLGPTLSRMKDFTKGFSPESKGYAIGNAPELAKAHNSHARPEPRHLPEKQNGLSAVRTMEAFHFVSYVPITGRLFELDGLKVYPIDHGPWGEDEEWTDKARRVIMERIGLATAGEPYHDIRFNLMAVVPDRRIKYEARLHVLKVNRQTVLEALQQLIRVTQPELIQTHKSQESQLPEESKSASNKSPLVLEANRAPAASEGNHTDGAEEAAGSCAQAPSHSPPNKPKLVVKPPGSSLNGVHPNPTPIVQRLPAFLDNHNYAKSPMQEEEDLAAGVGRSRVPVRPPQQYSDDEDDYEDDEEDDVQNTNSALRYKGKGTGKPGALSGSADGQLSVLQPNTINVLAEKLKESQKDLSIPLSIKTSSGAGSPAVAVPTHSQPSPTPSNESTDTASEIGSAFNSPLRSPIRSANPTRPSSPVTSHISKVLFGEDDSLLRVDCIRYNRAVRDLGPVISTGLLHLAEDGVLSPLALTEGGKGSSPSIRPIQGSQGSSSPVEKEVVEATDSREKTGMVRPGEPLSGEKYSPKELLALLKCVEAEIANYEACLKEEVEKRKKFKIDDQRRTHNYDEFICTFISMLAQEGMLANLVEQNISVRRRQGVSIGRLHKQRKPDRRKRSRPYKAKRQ
UniProt P17544, sequence (P17544 whole entry, looked up): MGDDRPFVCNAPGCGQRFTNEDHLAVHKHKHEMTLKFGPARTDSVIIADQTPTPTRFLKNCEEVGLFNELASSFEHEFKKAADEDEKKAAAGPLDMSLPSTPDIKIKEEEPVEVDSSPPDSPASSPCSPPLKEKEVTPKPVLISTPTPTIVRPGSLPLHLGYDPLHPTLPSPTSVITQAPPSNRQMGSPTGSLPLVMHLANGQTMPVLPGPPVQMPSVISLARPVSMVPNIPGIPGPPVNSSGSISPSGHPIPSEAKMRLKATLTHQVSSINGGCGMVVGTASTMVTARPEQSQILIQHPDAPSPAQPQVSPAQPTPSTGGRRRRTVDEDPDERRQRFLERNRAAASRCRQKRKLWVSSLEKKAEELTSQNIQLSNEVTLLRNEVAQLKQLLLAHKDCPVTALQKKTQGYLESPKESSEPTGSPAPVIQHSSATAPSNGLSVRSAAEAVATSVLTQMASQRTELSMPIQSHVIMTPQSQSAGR
UniProt P56385, sequence (P56385 whole entry, looked up): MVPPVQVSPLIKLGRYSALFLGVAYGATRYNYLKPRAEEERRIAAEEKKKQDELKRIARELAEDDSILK

Target | log2 fold change (saracatinib) | log2 fold change (sotrastaurin) | log2 fold change (alvocidib) | log2 fold change (Tubastatin A) | log2 fold change [1] | log2 fold change (defactinib) | log2 fold change (rucaparib) | log2 fold change [2] | log2 fold change (encorafenib) | log2 fold change [3]
AKR1C3 (UniProt P42330) | 0.05 | 0.093 | -0.054 | 0.044 | 0.188 | 0.222 | 0.061 | 0.424 | -0.081 | 0.007
ANXA5 (UniProt P08758) | -0.023 | -0.038 | -0.083 | -0.006 | 0.039 | -0.082 | -0.001 | 0.012 | 0.083 | -0.062
ATAD1 (UniProt Q8NBU5) | -0.044 | 0.029 | -0.007 | 0.008 | -0.032 | -0.029 | 0.018 | 0.136 | 0.017 | -0.042
AUP1 (UniProt Q9Y679) | 0.052 | -0.116 | -0.062 | 0.031 | -0.062 | -0.015 | -0.04 | -0.041 | 0.029 | -0.037
AMFR (UniProt Q9UKV5) | -0.06 | -0.056 | -0.021 | -0.016 | 0.088 | -0.043 | 0.011 | -0.015 | 0.033 | 0.008
AP2A1 (UniProt O95782) | 0.049 | 0.001 | 0.027 | 0.001 | 0.004 | 0.012 | 0.01 | -0.047 | 0.032 | -0.038
ARFGEF1 (UniProt Q9Y6D6) | 0.037 | 0.039 | -0.055 | 0.013 | 0.094 | 0.007 | 0.011 | 0.059 | 0.048 | -0.038
B4GALNT1 (UniProt Q00973) | -0.143 | -0.07 | 0.177 | -0.057 | -0.021 | -0.182 | 0.017 | 0.025 | 0.144 | -0.425
AFDN isoform 5 (UniProt P55196) | -0.034 | -0.032 | -0.095 | 0.025 | -0.043 | -0.115 | 0.023 | 0.035 | 0.077 | -0.033
ATP5ME (UniProt P56385) | 0.026 | 0.009 | 0.04 | -0.009 | -0.006 | 0.029 | -0.022 | -0.069 | -0.07 | 0.023
BCCIP (UniProt Q9P287) | -0.132 | 0 | 0.065 | -0.045 | -0.013 | 0.072 | 0.165 | 0.02 | 0.076 | -0.049
ALG11 (UniProt Q2TAA5) | 0.047 | 0.013 | -0.064 | -0.023 | -0.018 | -0.021 | -0.015 | -0.021 | 0.073 | -0.082
BST2 (UniProt Q10589) | 0.003 | -0.097 | -0.005 | -0.055 | -0.063 | 0.03 | -0.008 | -0.07 | 0 | 0.012
ATP6V0A2 (UniProt Q9Y487) | -0.009 | -0.07 | 0.036 | 0.061 | -0.003 | 0.019 | -0.003 | -0.021 | 0.043 | -0.039
ARMC10 (UniProt Q8N2F6) | 0.012 | -0.123 | 0.002 | 0.109 | 0.079 | -0.03 | 0.157 | 0.006 | 0.142 | -0.049
ALKBH4 (UniProt Q9NXW9) | -0.072 | -0.106 | -0.227 | 0.086 | 0.198 | -0.056 | 0.07 | 0.03 | 0.074 | 0.071
ATP1B3 (UniProt P54709) | -0.019 | 0.084 | -0.038 | -0.014 | 0.004 | -0.047 | -0.033 | 0.016 | -0.023 | 0.034
ALDH18A1 (UniProt P54886) | -0.038 | -0.178 | 0.063 | -0.027 | -0.065 | -0.122 | 0.001 | -0.281 | 0.098 | -0.047
ACAP2 (UniProt Q15057) | -0.02 | -0.029 | -0.068 | 0.001 | 0.031 | -0.032 | -0.016 | -0.04 | 0.062 | -0.026
ANKRD29 (UniProt Q8N6D5) | -0.089 | -0.011 | -0.016 | 0.27 | -0.02 | -0.04 | -0.227 | 0.118 | 0 | -0.038
BPHL (UniProt Q86WA6) | 0.056 | 0.019 | -0.083 | -0.259 | 0.025 | -0.014 | 0.069 | 0.006 | -0.012 | -0.017
BAIAP2 (UniProt Q9UQB8) | 0.009 | -0.016 | -0.017 | 0.036 | -0.103 | -0.097 | 0.014 | -0.017 | 0.006 | -0.022
BAP1 (UniProt Q92560) | -0.091 | 0.089 | 0.053 | 0.042 | -0.1 | 0.09 | 0.037 | 0.061 | 0.014 | -0.017
BRAP (UniProt Q7Z569) | -0.04 | -0.198 | -0.042 | 0.046 | 0.057 | -0.087 | 0.076 | -0.024 | 0.042 | -0.064
ANKZF1 (UniProt Q9H8Y5) | -0.146 | -0.093 | 0.034 | 0.088 | 0.04 | 0.123 | 0.167 | 0.156 | 0.119 | -0.274
APOB (UniProt P04114) | -0.139 | -0.17 | -0.014 | -0.021 | 0.012 | 0.05 | -0.197 | -0.364 | 0.04 | -0.005
ATF7 isoform 6 (UniProt P17544) | 0.477 (active) | -0.105 | 0.026 | -0.088 | -0.096 | 0.063 |  | 0.034 |  | -0.037
AURKA (UniProt O14965) | -0.019 | -0.02 | -0.03 | 0.011 | 0.974 (active) | 0.722 (active) | 0.073 | 0.201 | 0.033 | 0.071
AP2A2 isoform 2 (UniProt O94973) | 0.006 | -0.028 | 0.052 | 0.022 | 0.022 | -0.006 | 0.077 | -0.053 | -0.002 | -0.008
ATP6V1H (UniProt Q9UI12) | -0.047 | -0.015 | -0.065 | 0.046 | -0.016 | -0.042 | 0.016 | 0.054 | 0.016 | -0.043
